Experimental findings from PubChem BioAssay AID624494 (National Center for Advancing Translational Sciences (NCATS), 2012) are described below.

As usually defined, the Ki is a dissociation constant, usually derived from enzyme kinetics or from competition with a known ligand.

Activity calls are given as the source filed them.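 How the source made its calls: active means D2 binding constant Ki of 1000 nM or lower when displacing the radioligand; inactive means the rest.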

D(2) dopamine receptor (Homo sapiens), sequence (P14416 whole entry, looked up): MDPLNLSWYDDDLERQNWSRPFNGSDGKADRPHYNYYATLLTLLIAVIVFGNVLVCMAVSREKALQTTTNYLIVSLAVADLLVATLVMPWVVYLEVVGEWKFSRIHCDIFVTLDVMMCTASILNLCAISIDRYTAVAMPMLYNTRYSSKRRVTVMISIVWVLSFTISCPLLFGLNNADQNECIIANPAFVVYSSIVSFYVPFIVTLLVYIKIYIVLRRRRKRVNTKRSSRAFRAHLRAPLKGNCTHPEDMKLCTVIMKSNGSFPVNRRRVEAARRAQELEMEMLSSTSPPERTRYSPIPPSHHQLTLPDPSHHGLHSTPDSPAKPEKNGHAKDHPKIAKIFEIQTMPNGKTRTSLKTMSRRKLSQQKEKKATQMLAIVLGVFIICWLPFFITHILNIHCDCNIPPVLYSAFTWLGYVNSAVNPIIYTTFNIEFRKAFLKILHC

The experiment addresses D(2) dopamine receptor (Homo sapiens) (UniProt P14416). Briefly: HTS Assay for Allosteric Antagonists of the Human D2 Dopamine Receptor: SAR in D2 Binding Assay. To be noted: D2 radioligand binding, methylspiperone displacement. The text has this:
Dopamine receptors (DARs) are involved in the etiology and/or therapy of a number of neuropsychiatric and endocrine disorders. For instance, all receptor-based antiparkinsonian drugs work via stimulating the D2 DAR subtype whereas all FDA-approved antipsychotic agents are antagonists of this receptor. […] There are three different types of allosteric modulators that we are seeking, two of which will stimulate or augment receptor signaling, allosteric agonists and potentiators, while the third, allosteric antagonists, will attenuate receptor signaling. The present primary screening assay measures compound antagonism after an EC80 addition of dopamine by tracking calcium flux in a […], inducible Hek293 Trex D2 cell line. This assay measures activity of the leads in the D2 radioligand binding assay. NIH Chemical Genomics Center [NCGC] NIH Molecular Libraries Probe Centers Network [MLPCN] MLPCN Grant: NS0676421 Assay Submitter (PI): David Sibley
Radioligand displacement assay will be done to determine if the lead compounds are allosteric or orthosteric in nature, for interaction with the D2 receptor. Compounds will be evaluated for their ability to displace binding of methylspiperone.
As for `CN1C(=O)c2ccccc2[S@](=O)c2ccc(C(=O)NCCc3cccs3)cc21`, the Ki was 0.1 µM (active).
